Source: the supplement of paper PMC11006884
Targets with a hit are over-represented here; the source holds about 6,500 in all. About 2% of all pairs of compound and target were hits. A number with no mark means an inactive call.

Compound: COC(=O)C#Cc1ccccc1 [methyl 3-phenylpropiolate]
Test: log2 ratio of iodoacetamide-alkyne labeling of the cysteine site, DMSO over compound (competition); higher = stronger covalent engagement of the cysteine by the compound, active = 1 or more
Conditions: 500 µM; treatment time 1 h; system: HEK293T cell lysate
How it was run: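 HEK293T lysate (2 mg/mL) was incubated with electrophile (500 µM) or vehicle for 1 h at ambient temperature and then with iodoacetamide alkyne for 1 h. Labelled proteins were clicked to sCIP-TMT reagents, pooled, digested, enriched on streptavidin and measured by Orbitrap Eclipse LC-MS/MS with FAIMS, with FragPipe quantification. The per-cysteine log2 competition ratio is mean control-channel reporter intensity over mean compound-channel reporter intensity. Across three replicates with duplicate channels, cysteines quantified in only one replicate were excluded.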

Chain of UniProt Q96R06 (Q96R06 whole entry, looked up): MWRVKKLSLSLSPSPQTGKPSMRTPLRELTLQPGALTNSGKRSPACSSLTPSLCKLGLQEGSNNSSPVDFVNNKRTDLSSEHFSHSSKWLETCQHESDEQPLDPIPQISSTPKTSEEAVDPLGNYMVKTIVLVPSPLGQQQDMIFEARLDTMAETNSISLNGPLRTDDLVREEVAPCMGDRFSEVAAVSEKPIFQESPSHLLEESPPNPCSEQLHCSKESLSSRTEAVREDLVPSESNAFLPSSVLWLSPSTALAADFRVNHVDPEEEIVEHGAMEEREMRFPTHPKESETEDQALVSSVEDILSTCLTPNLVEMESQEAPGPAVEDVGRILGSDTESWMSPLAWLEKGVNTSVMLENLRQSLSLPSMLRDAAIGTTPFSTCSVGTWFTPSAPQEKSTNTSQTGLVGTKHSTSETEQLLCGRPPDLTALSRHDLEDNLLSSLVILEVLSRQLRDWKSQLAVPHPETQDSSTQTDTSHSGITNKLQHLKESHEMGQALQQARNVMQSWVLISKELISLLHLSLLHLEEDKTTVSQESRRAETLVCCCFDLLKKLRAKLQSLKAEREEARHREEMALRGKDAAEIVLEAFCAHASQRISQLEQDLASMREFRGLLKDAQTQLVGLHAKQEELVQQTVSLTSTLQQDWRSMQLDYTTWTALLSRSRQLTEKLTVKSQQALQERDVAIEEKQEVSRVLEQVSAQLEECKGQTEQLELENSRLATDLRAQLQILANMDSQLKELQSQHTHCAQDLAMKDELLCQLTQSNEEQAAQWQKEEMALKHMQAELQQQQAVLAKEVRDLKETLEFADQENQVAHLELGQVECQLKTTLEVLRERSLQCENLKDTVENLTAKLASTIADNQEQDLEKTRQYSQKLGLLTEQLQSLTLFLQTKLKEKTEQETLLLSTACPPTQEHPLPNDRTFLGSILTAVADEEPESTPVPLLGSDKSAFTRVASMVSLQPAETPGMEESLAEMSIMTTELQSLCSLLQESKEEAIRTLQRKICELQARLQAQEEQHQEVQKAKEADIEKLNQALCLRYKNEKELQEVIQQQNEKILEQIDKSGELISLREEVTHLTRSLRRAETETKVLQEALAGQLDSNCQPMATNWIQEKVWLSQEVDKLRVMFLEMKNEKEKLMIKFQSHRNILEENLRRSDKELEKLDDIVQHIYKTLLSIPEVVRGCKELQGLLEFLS
Chain of UniProt Q6UB35 (Q6UB35 whole entry, looked up): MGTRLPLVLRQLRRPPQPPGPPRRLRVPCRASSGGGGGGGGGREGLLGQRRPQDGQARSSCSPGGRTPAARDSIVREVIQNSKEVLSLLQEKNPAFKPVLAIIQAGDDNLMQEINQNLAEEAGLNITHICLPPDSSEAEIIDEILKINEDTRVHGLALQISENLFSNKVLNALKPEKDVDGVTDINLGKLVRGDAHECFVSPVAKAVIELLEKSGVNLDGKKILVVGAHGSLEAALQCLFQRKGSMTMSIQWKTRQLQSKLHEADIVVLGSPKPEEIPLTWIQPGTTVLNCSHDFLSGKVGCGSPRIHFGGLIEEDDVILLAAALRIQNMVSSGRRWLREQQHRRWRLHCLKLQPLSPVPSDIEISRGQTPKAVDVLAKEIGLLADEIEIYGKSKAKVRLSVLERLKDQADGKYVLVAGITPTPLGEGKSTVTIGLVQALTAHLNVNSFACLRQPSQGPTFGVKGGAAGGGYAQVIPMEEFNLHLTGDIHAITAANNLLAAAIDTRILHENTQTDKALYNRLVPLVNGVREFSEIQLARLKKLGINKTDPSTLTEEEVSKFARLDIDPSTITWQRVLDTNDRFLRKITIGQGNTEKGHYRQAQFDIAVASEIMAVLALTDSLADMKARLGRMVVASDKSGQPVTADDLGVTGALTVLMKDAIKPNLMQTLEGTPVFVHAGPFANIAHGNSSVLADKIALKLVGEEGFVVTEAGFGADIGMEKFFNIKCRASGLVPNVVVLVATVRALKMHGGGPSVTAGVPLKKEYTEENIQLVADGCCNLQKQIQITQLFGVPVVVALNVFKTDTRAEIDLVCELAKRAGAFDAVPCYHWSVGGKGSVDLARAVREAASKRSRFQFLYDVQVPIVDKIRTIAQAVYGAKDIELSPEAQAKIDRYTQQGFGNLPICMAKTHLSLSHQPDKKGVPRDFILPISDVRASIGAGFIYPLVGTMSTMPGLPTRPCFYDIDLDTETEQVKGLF
Chain of UniProt Q9BRX5 (Q9BRX5 whole entry): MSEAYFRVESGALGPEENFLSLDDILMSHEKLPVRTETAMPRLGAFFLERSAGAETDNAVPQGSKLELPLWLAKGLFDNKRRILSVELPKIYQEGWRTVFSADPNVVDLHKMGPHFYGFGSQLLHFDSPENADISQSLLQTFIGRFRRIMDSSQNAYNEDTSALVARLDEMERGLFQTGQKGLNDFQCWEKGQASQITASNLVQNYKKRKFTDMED
Chain of UniProt Q93074 (Q93074 whole entry, looked up): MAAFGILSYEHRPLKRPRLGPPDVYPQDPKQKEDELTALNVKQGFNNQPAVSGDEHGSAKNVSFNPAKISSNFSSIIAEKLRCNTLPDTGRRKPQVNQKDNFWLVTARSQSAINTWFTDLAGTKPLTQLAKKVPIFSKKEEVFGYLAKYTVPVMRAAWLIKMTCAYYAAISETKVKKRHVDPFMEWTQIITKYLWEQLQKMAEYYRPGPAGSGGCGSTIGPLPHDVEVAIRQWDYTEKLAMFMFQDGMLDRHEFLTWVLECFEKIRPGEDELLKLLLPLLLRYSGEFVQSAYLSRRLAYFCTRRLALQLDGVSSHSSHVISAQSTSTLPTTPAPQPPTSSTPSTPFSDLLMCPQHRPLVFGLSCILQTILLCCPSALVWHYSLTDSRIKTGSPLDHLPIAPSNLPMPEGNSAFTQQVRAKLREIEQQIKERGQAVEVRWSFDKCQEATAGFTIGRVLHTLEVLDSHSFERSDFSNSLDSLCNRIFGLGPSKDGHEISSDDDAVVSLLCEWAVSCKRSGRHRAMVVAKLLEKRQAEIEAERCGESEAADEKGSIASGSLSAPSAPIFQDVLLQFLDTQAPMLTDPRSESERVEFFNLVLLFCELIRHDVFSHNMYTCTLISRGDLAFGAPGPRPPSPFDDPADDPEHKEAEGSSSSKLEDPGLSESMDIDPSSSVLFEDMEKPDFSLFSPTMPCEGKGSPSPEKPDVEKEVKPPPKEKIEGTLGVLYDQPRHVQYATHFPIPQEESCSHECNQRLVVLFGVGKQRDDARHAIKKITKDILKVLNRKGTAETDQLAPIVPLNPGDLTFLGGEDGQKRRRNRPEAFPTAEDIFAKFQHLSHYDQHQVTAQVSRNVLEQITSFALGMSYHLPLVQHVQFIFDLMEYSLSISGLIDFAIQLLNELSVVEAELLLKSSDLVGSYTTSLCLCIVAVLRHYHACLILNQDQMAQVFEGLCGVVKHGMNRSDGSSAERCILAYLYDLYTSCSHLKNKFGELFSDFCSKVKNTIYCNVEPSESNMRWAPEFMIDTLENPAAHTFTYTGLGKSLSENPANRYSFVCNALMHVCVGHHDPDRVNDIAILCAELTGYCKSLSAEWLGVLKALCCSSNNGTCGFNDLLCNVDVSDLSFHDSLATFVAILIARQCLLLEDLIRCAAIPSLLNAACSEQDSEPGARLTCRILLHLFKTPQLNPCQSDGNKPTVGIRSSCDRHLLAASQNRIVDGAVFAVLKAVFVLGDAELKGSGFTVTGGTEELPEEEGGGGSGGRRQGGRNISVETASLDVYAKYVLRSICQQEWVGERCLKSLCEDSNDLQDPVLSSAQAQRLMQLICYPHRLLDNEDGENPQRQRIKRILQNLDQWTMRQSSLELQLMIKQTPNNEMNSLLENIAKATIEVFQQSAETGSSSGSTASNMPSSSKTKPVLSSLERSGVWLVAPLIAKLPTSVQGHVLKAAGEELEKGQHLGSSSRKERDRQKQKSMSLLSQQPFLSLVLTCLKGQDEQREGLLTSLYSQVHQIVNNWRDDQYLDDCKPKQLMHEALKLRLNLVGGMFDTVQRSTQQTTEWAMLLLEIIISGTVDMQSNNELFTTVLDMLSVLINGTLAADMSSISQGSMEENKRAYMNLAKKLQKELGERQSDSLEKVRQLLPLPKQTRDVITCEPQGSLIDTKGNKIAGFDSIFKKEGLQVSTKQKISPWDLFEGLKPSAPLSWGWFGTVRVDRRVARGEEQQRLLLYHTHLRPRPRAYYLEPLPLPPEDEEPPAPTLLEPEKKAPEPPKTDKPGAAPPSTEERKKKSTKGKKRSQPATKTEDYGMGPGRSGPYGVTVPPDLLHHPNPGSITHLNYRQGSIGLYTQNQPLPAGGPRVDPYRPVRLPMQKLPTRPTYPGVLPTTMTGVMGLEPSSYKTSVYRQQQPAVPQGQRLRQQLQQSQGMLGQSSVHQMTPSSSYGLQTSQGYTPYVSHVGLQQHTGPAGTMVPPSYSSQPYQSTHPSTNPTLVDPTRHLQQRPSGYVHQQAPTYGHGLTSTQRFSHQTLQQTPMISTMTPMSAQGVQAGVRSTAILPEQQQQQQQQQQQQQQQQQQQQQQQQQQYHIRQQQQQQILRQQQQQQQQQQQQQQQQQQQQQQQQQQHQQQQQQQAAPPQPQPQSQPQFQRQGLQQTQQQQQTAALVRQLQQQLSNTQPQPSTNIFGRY
Chain of UniProt Q96KB5 (Q96KB5 whole entry, looked up): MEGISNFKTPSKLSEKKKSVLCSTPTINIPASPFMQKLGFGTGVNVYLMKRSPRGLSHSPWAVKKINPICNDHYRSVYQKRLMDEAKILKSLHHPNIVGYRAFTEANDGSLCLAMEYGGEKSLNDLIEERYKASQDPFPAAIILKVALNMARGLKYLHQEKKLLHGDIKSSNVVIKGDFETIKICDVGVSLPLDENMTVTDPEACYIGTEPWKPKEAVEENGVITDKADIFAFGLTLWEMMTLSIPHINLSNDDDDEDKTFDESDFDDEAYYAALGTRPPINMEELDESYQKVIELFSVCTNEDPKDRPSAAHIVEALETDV
Chain of UniProt Q96GX2 (Q96GX2 whole entry): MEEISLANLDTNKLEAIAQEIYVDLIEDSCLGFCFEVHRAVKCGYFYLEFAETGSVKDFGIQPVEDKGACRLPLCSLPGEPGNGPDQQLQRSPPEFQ

Q: Which “log2 ratio of iodoacetamide-alkyne labeling” value (shortened to “log2 ratio”) does the source give for GINS3 C188 (UniProt Q9BRX5) here?
A: Its value is 0.255.

Q: UniProt Q86YR5_C515 was tested. Which “log2 ratio” value did it give?
A: Its value is 1.7 (active).

Q: How did the “log2 ratio” value turn out when ATPAF1 C321 (UniProt Q5TC12) was run?
A: The value was 0.464.

Q: UniProt Q8WYL5_C626 was tested. Which “log2 ratio” value did it give?
A: Its value is 1.19 (active).

Q: PBK C112 (UniProt Q96KB5) was tested. Which “log2 ratio” value did it give?
A: The value was 0.35.

Q: Which “log2 ratio” value does the source give for NEK9 C25 (UniProt Q8TD19) here?
A: Its value is 1.21 (active).

Q: How did the “log2 ratio” value turn out when SPAG5 C1035 (UniProt Q96R06) was run?
A: The value was 0.251.

Q: MED12 C83 (UniProt Q93074) was tested. Which “log2 ratio” value did it give?
A: The value was 0.457.

Q: Which “log2 ratio” value does the source give for ACD C406 (UniProt Q96AP0) here?
A: Its value is 0.713.

Q: With SMC5 C726 (UniProt Q8IY18) as the target, how does the “log2 ratio” value read?
A: Its value is 0.249.

Q: How did the “log2 ratio” value turn out when IRF2BP2 C16 (UniProt Q7Z5L9) was run?
A: The value was 0.113.

Q: TBRG4 C335 (UniProt Q969Z0) was tested. Which “log2 ratio” value did it give?
A: The value was 0.436.

Q: Which “log2 ratio” value does the source give for ARL6IP6 C48 (UniProt Q8N6S5) here?
A: Its value is 0.392.

Q: For INTS1 C643 (UniProt Q8N201), which “log2 ratio” value is on record?
A: Its value is 0.127.

Q: SMCR8 C644 (UniProt Q8TEV9) was tested. Which “log2 ratio” value did it give?
A: Its value is 0.488.

Q: How did the “log2 ratio” value turn out when UniProt Q8WZA9_C504 was run?
A: The value was 0.0403.

Q: For SND1 C96 (UniProt Q7KZF4), which “log2 ratio” value is on record?
A: Its value is 0.115.

Q: How did the “log2 ratio” value turn out when UniProt Q7RTV0_C61 was run?
A: Its value is 0.11.

Q: With AHCTF1 C521 (UniProt Q8WYP5) as the target, how does the “log2 ratio” value read?
A: The value was 1.16 (active).

Q: For SEC14L1 C258 (UniProt Q92503), which “log2 ratio” value is on record?
A: The value was 0.208.

Q: For ARID2 C1549 (UniProt Q68CP9), which “log2 ratio” value is on record?
A: Its value is 0.434.

Q: For UniProt Q8NB37_C154, which “log2 ratio” value is on record?
A: Its value is 0.389.

Q: Which “log2 ratio” value does the source give for DHX38 C27 (UniProt Q92620) here?
A: The value was 1.36 (active).

Q: With PHIP C954 (UniProt Q8WWQ0) as the target, how does the “log2 ratio” value read?
A: The value was 1.46 (active).

Q: With LGMN C219 (UniProt Q99538) as the target, how does the “log2 ratio” value read?
A: Its value is 0.865.

Q: How did the “log2 ratio” value turn out when WDFY2 C290 (UniProt Q96P53) was run?
A: The value was -0.231.

Q: With UniProt Q86Y56_C173 as the target, how does the “log2 ratio” value read?
A: Its value is 0.779.

Q: Which “log2 ratio” value does the source give for LUZP1 C594 (UniProt Q86V48) here?
A: Its value is 1.19 (active).

Q: Which “log2 ratio” value does the source give for NUP205 C877 (UniProt Q92621) here?
A: The value was 0.102.

Q: With MTHFD1L C291 (UniProt Q6UB35) as the target, how does the “log2 ratio” value read?
A: The value was 0.126.

Q: How did the “log2 ratio” value turn out when CAND1 C275 (UniProt Q86VP6) was run?
A: Its value is -0.226.

Q: How did the “log2 ratio” value turn out when INTS1 C1701 (UniProt Q8N201) was run?
A: Its value is -0.0332.

Q: ATXN7L3B C75 (UniProt Q96GX2) was tested. Which “log2 ratio” value did it give?
A: Its value is 1.03 (active).

Q: For UniProt Q8IX01_C183, which “log2 ratio” value is on record?
A: Its value is 0.451.

Q: Which “log2 ratio” value does the source give for DIDO1 C455 (UniProt Q9BTC0) here?
A: The value was 0.67.
